In PubChem BioAssay AID504428 (National Center for Advancing Translational Sciences (NCATS), 2011):
Some of the results follow. A call without a number means that no potency is given here. Calls of active or inactive are those of the source.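 How the source made its calls: active means compounds that inhibited Clk3 enough in the ten-dose series to give a half-maximal potency; inactive means the rest.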

molecular target: Dual specificity protein kinase CLK3 (Homo sapiens) (UniProt P49761); experiment: Kinase Inhibition Study on Inhibitors of CDC-like Kinase 3 (Reaction Biology data); conditions: recombinant CLK3 kinase assay, 10 uM ATP
Excerpt: NIH Molecular Libraries Probe Production Centers Network [MLPCN] NIH Chemical Genomics Center [NCGC] MLPCN Grant: 1R03MH084827-01 Assay Submitter (PI): Tom Misteli NCGC Assay Overview: Alternative splicing of pre-mRNAs plays a major role in the regulation of eukaryotic gene expression. Alternative splicing is now thought to be one of the primary reasons for the complexity of higher organisms leading to an average of three protein isoforms per gene. Aberrant splicing can lead to a number of diseases and is known to play a role in rare genetic diseases such as progeria syndrome. Hutchinson-Gilford Progeria Syndrome (HGPS) is a pediatric premature aging disease caused by a spontaneous mutation in the lamin A/C (LMNA) gene due to a single point mutation in the lamin A gene effecting 1 in 4 million people. To identify both specific splicing modulators of the lamin A gene as well as general splicing modulators, a cell-based HTS assay was developed using a minigene reporter system (AIDs, 1459 & 1487). […] This AID summarizes the characterization of lead compounds in Clk3.
All kinase reactions were performed using 10 uM ATP in the assay. 100% activity was taken from kinase reactions with DMSO alone (the vehicle used for compound stock solutions).

Chain of Dual specificity protein kinase CLK3 (Homo sapiens) (P49761 whole entry, looked up, canonical isoform): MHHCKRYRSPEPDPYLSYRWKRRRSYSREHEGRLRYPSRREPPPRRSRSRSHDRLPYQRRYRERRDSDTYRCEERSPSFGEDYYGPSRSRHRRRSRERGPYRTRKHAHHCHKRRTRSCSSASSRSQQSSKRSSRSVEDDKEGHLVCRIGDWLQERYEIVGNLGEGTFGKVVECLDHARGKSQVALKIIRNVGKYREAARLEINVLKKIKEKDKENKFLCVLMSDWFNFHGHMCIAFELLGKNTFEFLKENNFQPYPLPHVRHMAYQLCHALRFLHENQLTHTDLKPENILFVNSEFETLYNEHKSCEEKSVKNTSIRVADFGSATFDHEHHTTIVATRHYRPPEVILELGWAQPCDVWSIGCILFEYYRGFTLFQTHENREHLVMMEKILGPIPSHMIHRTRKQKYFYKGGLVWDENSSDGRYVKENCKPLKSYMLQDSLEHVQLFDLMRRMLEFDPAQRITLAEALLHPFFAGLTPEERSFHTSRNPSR

Row | Compound | Potency | outcome
1 | c1coc(CCNc2ncnc3ccc(-c4ccc5c(c4)OCO5)cc23)c1 | 2.02 µM (active) | –
2 | CN(Cc1cncn1C)c1ncnc2ccc(-c3ccc4c(c3)OCO4)cc12 | – | inactive
3 | CC(Nc1ncnc2ccc(-c3ccc4c(c3)OCO4)cc12)c1ccco1 (centres undefined) | 15 µM (active) | –
4 | c1nc(N2CCOCC2)c2cc(-c3ccc4c(c3)OCO4)ccc2n1 | – | inactive
